Assay results taken from PubChem BioAssay (NCI).
About 83,000 compounds went through this panel and 20% of them were active in at least one assay; those are over-represented in the sample as a whole.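 Interpretation: 100, growth as untreated; towards 0, rising growth inhibition; 0, no net growth; 0 to -100, cell death. Compounds scoring below 10 were considered active.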 Activity calls are given as the source filed them.

What follows are molecules tested on CCRF-CEM leukemia (assay: NCI-60 one-dose screen, 48 h (100 = growth as untreated, 0 = no growth, -100 = all killed)). Conditions: 10 µM unless noted.
Procedure: Growth inhibition of the CCRF-CEM human tumor cell line is measured as a screen for anti-cancer activity. Cells are grown in 96 well plates and exposed to the test compound for 48 hours. Compounds are tested at a single concentration, which is 10^-5 M for most compounds. The reported endpoint is percent growth (GI% or GIPRCNT), where numbers from 0 - 100% represent growth inhibition, and numbers from -100% - 0 represent cell death. For example, a value of 40 represents 60% growth inhibition. A value of 0 means no net growth occurred over the course of the experiment. A value of -40 indicates 40% of cells at the beginning of the experiment died by the end of the experiment. A value of -100 means all cells are dead at the end of the experiment.
NCI-60 Human Tumor Cell Lines Screen was performed using the standard one-dose NCI protocol, which is described in more detail at https://dtp.cancer.gov/discovery_development/nci-60/default.htm.
Compounds with GIPRCNT values below 10 were considered active. Activity score was based on GIPRCNT using the following formula: […]
Score is 0 for GIPRCNT values of 100 or above, 50 for GIPRCNT values of 0, and 100 for GIPRCNT values of -100.

Question: Which growth does the source give for O=C1c2ccc3c4ccc5c6c(ccc(c7ccc(c2c37)C(=O)N1CCC[P+](c1ccccc1)(c1ccccc1)c1ccccc1)c64)C(=O)N(CCC[P+](c1ccccc1)(c1ccccc1)c1ccccc1)C5=O here?
Answer: 45.9% (inactive)

Question: For O=C1/C(=C/c2ccc(Cl)c(Cl)c2)CN(C(=O)C(Cl)Cl)C/C1=C\c1ccc(Cl)c(Cl)c1, which growth is on record?
Answer: 4.82% (active)

Question: Which growth does the source give for CC(=O)N(N=Nc1ccccc1)c1cccc2ccccc12 here?
Answer: 79.8% (inactive)

Question: Which growth does the source give for CCCCOC(=O)OCc1cc(=O)c(O)co1 here?
Answer: 109% (inactive)

Question: With O=C(N/N=C/c1ccc(F)cc1)c1ccc(C(F)(F)F)nc1Nc1cccc(C(F)(F)F)c1 as the molecule, how does the growth read?
Answer: 0.801% (active)

Question: How did the growth turn out when COC(=O)c1cc(-c2ccccc2)[nH]c1N/N=C/c1c(Cl)cccc1Cl was run?
Answer: -8.44% (active)

Question: Which growth does the source give for Cc1cc(=O)[nH]c2c(C#N)cnn12 here?
Answer: 101% (inactive)

Question: For COc1ccc(C(c2cc(OC)c(OC)c(OC)c2)N2CCN(c3ccccc3)CC2)cc1 (stereo not given), which growth is on record?
Answer: 82.6% (inactive)

Question: CCCc1cc(NC)nc(S(=O)(=O)CC)n1 was tested. Which growth did it give?
Answer: 107% (inactive)

Question: CNC(=O)c1cc(Oc2ccc3nc(NC(C)=O)sc3c2)ccn1 was tested. Which growth did it give?
Answer: 94.7% (inactive)

Question: How did the growth turn out when O=C(NCCCCNC(=O)OCc1ccc2c(Cl)cc(Cl)c(O)c2n1)OCc1ccc2c(Cl)cc(Cl)c(O)c2n1 was run?
Answer: 18.3% (inactive)

Question: How did the growth turn out when Nc1ncnc2c1N=C(c1ccc3c(c1)OCO3)CC(c1ccc([N+](=O)[O-])cc1)N2 (stereo not given) was run?
Answer: 39.3% (inactive)

Question: For O=C(c1ccc(Cl)cc1)N1CCN(c2ccnc3cc(Cl)ccc23)CC1, which growth is on record?
Answer: 90.9% (inactive)

Question: Which growth does the source give for Cc1ccccc1NC(=O)c1sc2nc(C)c(C(=O)/C=C/c3ccccc3)cc2c1N here?
Answer: 8.43% (active)

Question: With N#CC1C=CN(CC(N)=O)c2ccc3cccnc3c21 (stereo not given) as the molecule, how does the growth read?
Answer: 78% (inactive)

Question: For C/C(Nc1ccc(Cl)c(Cl)c1)=C1\CCOC1=O, which growth is on record?
Answer: 81.5% (inactive)

Question: For O=C(Nc1ccc(NC(=O)c2cc(=O)[nH]c3ccccc23)cc1)Nc1cccc(C(F)(F)F)c1, which growth is on record?
Answer: 70.2% (inactive)

Question: How did the growth turn out when Cc1nc2sc(C(=O)Nc3cccc(Cl)c3C)c(N)c2cc1C(=O)c1ccccc1 was run?
Answer: 8.23% (active)

Question: How did the growth turn out when O=[N+]([O-])c1ccc(N/N=C(/C(=N/Nc2ccc([N+](=O)[O-])cc2)c2ccccc2)c2ccccc2)cc1 was run?
Answer: 90.9% (inactive)

Question: For O=C(CCCCCCN1CC(=O)N2[C@H](c3cc(Br)cs3)c3[nH]c4ccccc4c3C[C@H]2C1=O)NO, which growth is on record?
Answer: 23.9% (inactive)

Question: With CN1C(=O)/C(=C/c2ccc(C(=O)Nc3ncc(Cc4ccc(Cl)cc4)s3)cc2)SC1=S as the molecule, how does the growth read?
Answer: 55.5% (inactive)

Question: How did the growth turn out when O=c1c2cc(-c3ccccc3)sc2nc2sc(-c3ccccc3)nn12 was run?
Answer: 104% (inactive)

Question: For CC(C)c1ccc(COCc2cc(CN3CCCC3)c(O)c3ncccc23)cc1, which growth is on record?
Answer: 1.53% (active)

Question: Which growth does the source give for Oc1ccc(CCn2c(O)c(/C=C3\CN=c4ccccc4=N3)sc2=S)cc1 here?
Answer: 7.79% (active)

Question: How did the growth turn out when CN(CCOc1ccc(C#N)cc1)CCOc1ccc(C#N)cc1 was run?
Answer: -84.4% (active)

Question: With CS(=O)(=O)Nc1cc(-c2ccc3ncnc(Nc4c(Cl)ccc5c4OCO5)c3c2)cnc1Cl as the molecule, how does the growth read?
Answer: 11.9% (inactive)

Question: With O=C(Cn1cc(CN2C(=O)c3ccccc3S2(=O)=O)nn1)Nc1nc2ccccc2s1 as the molecule, how does the growth read?
Answer: 113% (inactive)

Question: With O=C(NNc1nccc(Nc2ccc(S(=O)(=O)Nc3ccncc3)cc2)n1)c1ccccc1 as the molecule, how does the growth read?
Answer: 111% (inactive)

Question: How did the growth turn out when CC(C)(C)[Si](C)(C)O[C@H]1C(=O)C=CN2CC=C[C@@H]12 was run?
Answer: 106% [100 µM] (inactive)

Question: Which growth does the source give for CN(C)CCNc1nc2c3cc(Cl)ccc3nn2c2ccccc12 here?
Answer: 47.1% (inactive)

Question: How did the growth turn out when O=C(O)[C@@H]1c2ccccc2-c2ccccc2[C@H]1C(=O)O was run?
Answer: 87.1% (inactive)

Question: Which growth does the source give for CN(C)c1ccc(/C=C/C(=O)c2ccc(-n3cc(CN4CCN(c5cc6c(cc5F)c(=O)c(C(=O)O)cn6C5CC5)CC4)nn3)cc2)cc1 here?
Answer: 20% (inactive)

Question: For COc1cc(/C=C/C(=O)c2cccc(Nc3nc(Nc4ccccc4)nc(Nc4ccccc4)n3)c2)cc(OC)c1OC, which growth is on record?
Answer: 6.56% (active)

Question: For Nc1c(C(=O)Nc2ccccc2Cl)sc2nc3c(cc12)C(O)CCC3 (stereo not given), which growth is on record?
Answer: 17.7% (inactive)

Question: Which growth does the source give for CCOC(=O)C(=Cc1cccc(Cl)c1)C(=O)OCC here?
Answer: -1.23% (active)

Question: How did the growth turn out when O=C1/C(=C/c2ccc(F)cc2)COc2ccc(O)c(O)c21 was run?
Answer: 3.39% (active)

Question: O=C1/C(=C\c2cn(-c3ccccc3)nc2-c2ccc(-c3cccs3)cc2)CCc2ccccc21 was tested. Which growth did it give?
Answer: 48% (inactive)

Question: For Fc1cc(F)cc(C(c2c[nH]c3ccccc23)c2c[nH]c3ccccc23)c1, which growth is on record?
Answer: 89.1% (inactive)

Question: Which growth does the source give for CCOC(=O)c1nc(Nc2ccc(NC(=O)Nc3ccc(F)cc3)cc2)c2ccccc2n1 here?
Answer: 109% (inactive)

Question: For CCOC(=O)c1cc(-c2ccc([N+](=O)[O-])cc2)n(-c2ccc(C(=O)O)c(O)c2)c1C, which growth is on record?
Answer: 50% (inactive)
